Reference: PubChem BioAssay (Tox21)
Inconclusive results are not listed. A call without a number means that no potency is given here. Calls of active or inactive are those of the source. Calls come from the whole dose curve. Bridge positions count the residues as written; N and C are the ends. Square brackets hold non-standard residues; d marks the D form. Peptide text beside a SMILES is read from it. hArg = N=C(N)NCCCC[C@H](N)C(=O)O; Mpa = O=C(O)CCS

Test: p53 small molecule agonists, cell-based qHTS assay with human liver microsomes (AID 1963577)
Method in brief: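 In this qHTS, p53 response-element beta-lactamase cells receive test compound together with a microsome/NADPH activating system (0.5 mg/mL final each) and are incubated 16 h at 37 C before LiveBLAzer fluorescence detection.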

| SMILES | Potency |
| --- | --- |
| Cc1cc(C2CCCCC2)n(O)c(=O)c1 | inactive |
| Nc1ccc(F)cc1F | inactive |
| CCO[Si](CC(C)C)(OCC)OCC | inactive |
| CC(=O)Oc1ccc(C2(c3ccc(OC(C)=O)cc3)Oc3ccccc3NC2=O)cc1 | inactive |
| Nc1ccc(-c2ccc(F)cc2)cc1 | inactive |
| COc1nccnc1CC(C)C | inactive |
| CCCCC(CC)COP(=O)(O)O (configuration not stated) | inactive |
| CC(C)c1cccc(C(C)C)c1N1C(=O)c2ccc(O)cc2C1=O | inactive |
| CS(=O)(=O)CCNCc1ccc(-c2ccc3ncnc(Nc4ccc(OCc5cccc(F)c5)c(Cl)c4)c3c2)o1 | inactive |
| CCc1c(C)[nH]c2c1C(=O)C(CN1CCOCC1)CC2 (configuration not stated) | inactive |
| O=C(/C=C/c1ccc(O)c(O)c1)O[C@@H]1C[C@@](OC(=O)/C=C/c2ccc(O)c(O)c2)(C(=O)O)C[C@@H](O)[C@@H]1O | inactive |
| COCCOC(=O)CC#N | inactive |
| C[Si](C)(C)C | inactive |
| CC[C@]1(O)C[C@H]2CN(CCc3c([nH]c4ccccc34)[C@@](C(=O)OC)(c3cc4c(cc3OC)N(C=O)[C@H]3[C@@](O)(C(=O)OC)[C@H](OC(C)=O)[C@]5(CC)C=CCN6CC[C@]43[C@@H]65)C2)C1 | inactive |
| CCCCNC1CC(C)(C)NC(C)(C)C1 | inactive |
| O=C(OCCc1ccccc1)c1ccccc1 | inactive |
| O=C1c2ccccc2-c2ccccc21 | inactive |
| CCCCN(CCN(CCCC)C(=O)N1CCOCC1)C(=O)N1CCOCC1 | inactive |
| c1ccc(C[n+]2cccc3ccccc32)cc1 | inactive |
| C[C@]12CC[C@H]3C(=CCc4cc(O)ccc43)[C@@H]1CCC2=O | inactive |
| O=C(Cl)c1cc(Cl)cc(Cl)c1 | inactive |
| NC(=O)[C@@H]1CSSCCC(=O)N[C@@H](CCCCN=C(N)N)C(=O)NCC(=O)N[C@@H](CC(=O)O)C(=O)N[C@@H](Cc2c[nH]c3ccccc23)C(=O)N2CCC[C@H]2C(=O)N1 ([Mpa][hArg]GDWPC-NH2; disulfide 1-7) | inactive |
| c1csc(SSc2cccs2)c1 | inactive |
| O=C[C@@H](O)[C@H](O)[C@H](O)CO | inactive |
| CC(CN=Cc1ccccc1O)N=Cc1ccccc1O (configuration not stated) | inactive |
| O=C(O)CCCCCCCCCC(=O)O | inactive |
| COC(=O)c1ccc(C(=O)O)cc1 | inactive |
